# Unmarked numbers belong to inactive results. Records with an inconclusive call do not appear. Activity calls are given as the source filed them. Unless noted, the call rests on the fitted dose curve.
# Biological target: Glucocorticoid receptor (Homo sapiens) (UniProt P04150)
# Assay: GR-EFC Redistribution (AID 451); further: potency means the concentration at half of the fitted maximal effect
# Conditions: CHO-K1 GR-EFC translocation, beta-gal luminescence, 2 h
# In short: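 Translocation of GR-ED fusion to nuclear EA restores b-gal, read by luminescence after 1 h room-temperature detection. Engineered CHO-K1 biosensor cells, 1,000/well, exposed 2 h at 37 C to titrations up to 46 uM final.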
# Glucocorticoid receptor (Homo sapiens), sequence (P04150 whole entry, looked up): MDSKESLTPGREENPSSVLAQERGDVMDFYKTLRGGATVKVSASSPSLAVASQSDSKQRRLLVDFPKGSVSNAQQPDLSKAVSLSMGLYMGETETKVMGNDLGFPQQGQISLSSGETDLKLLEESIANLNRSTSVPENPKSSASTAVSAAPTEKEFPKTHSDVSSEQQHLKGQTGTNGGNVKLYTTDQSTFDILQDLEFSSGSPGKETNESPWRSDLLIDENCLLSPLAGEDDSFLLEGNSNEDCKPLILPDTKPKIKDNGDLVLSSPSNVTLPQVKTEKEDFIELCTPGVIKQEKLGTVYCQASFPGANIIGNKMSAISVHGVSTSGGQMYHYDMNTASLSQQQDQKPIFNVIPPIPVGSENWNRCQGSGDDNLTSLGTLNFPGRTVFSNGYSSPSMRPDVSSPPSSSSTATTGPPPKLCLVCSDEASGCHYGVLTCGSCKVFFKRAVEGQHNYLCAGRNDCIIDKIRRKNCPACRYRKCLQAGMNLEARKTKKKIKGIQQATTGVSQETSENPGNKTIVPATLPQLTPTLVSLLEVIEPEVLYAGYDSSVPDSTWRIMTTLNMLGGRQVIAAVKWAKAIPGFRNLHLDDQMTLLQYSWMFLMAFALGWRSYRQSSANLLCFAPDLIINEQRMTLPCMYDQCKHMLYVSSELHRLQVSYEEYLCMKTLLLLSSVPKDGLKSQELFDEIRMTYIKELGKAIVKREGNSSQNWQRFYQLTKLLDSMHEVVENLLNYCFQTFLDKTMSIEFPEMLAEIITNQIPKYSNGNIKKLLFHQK
row,Structure (SMILES),Potency [µM]
1,C[N+](C)(C)CCN(Cc1cccs1)c1ccccn1,> 9.22
2,CCOC(=O)C1=C(C)NC(C)=C(C(=O)OC)[C@@H]1c1cccc(Cl)c1Cl,> 20.6
3,CN1C[C@@H](C(=O)N[C@]2(C)O[C@]3(O)[C@H]4CCCN4C(=O)[C@H](Cc4ccccc4)N3C2=O)C[C@H]2c3cccc4[nH]cc(c34)C[C@@H]21,> 46
4,NC(=O)/C(=C\c1ccncc1)c1cccc2ccccc12,> 9.22
5,CCOC(=O)C1=C(C)NC(C)=C(C(=O)OC)[C@H]1c1cccc(Cl)c1Cl,> 46
6,C[C@H](CCC(=O)O)[C@H]1CC[C@@H]2[C@H]3CC[C@H]4C[C@@H](O)CC[C@@]4(C)[C@H]3CC[C@]21C,> 20.6
7,Cc1cc(C(C)(C)CC(C)(C)C)ccc1OCCOCC[N+](C)(C)Cc1ccccc1,> 20.6
8,CC[C@H](c1ccccc1)c1cc(C(C)(C)C)cc(C(C)(C)C)c1O,> 9.22
9,O[Si@](CCCN1CCCCC1)(c1ccc(F)cc1)C1CCCCC1,> 46
10,C[N+](C)(C)[C@@H](C1=CCCC1=O)c1ccccc1,> 9.22
11,CCCCCCCCN[C@@H](C)[C@H](O)c1ccc(SC(C)C)cc1,> 20.6
12,CC(=O)O[C@@H]1[C@H]([N+]2(C)CCCCC2)C[C@@H]2[C@@H]3CC[C@@H]4C[C@@H](OC(C)=O)[C@H]([N+]5(C)CCCCC5)C[C@@]4(C)[C@H]3CC[C@]21C,> 46

# Biological target: Mitogen-activated protein kinase 10 (Mus musculus) (UniProt Q61831)
# Assay: JNK3 AlphaScreen Assay (AID 530; active means well fitted curve in either direction with a large enough effect, not every such curve was filed as active;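 further: kinase came from lysate of stimulated human HepG2 cells; signal reports phosphorylation of biotinylated GST-cJun 1-79 at Ser73 with 10 µM ATP; on the % scale 0 is the no-effect control and ±100 the full control effect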)
# Conditions: JNK3 lysate, c-Jun phosphorylation; series mostly up to 57.1 µM
# In short: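 Room-temperature AlphaScreen kinase assay; pre-activated HepG2 lysate as JNK3 source, biotin-GST-cJun(1-79) substrate, 10 uM ATP, compound 15 min preincubation.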
Structure (SMILES),"activity change, negative = inhibition",Potency
C[N+](C)(C)CCN(Cc1cccs1)c1ccccn1,0.454% [at 11.4 µM],–
CCOC(=O)C1=C(C)NC(C)=C(C(=O)OC)[C@@H]1c1cccc(Cl)c1Cl,–,inactive
CN1C[C@@H](C(=O)N[C@]2(C)O[C@]3(O)[C@H]4CCCN4C(=O)[C@H](Cc4ccccc4)N3C2=O)C[C@H]2c3cccc4[nH]cc(c34)C[C@@H]21,–,inactive
NC(=O)/C(=C\c1ccncc1)c1cccc2ccccc12,1.18% [at 11.4 µM],–
CCOC(=O)C1=C(C)NC(C)=C(C(=O)OC)[C@H]1c1cccc(Cl)c1Cl,–,inactive
C[C@H](CCC(=O)O)[C@H]1CC[C@@H]2[C@H]3CC[C@H]4C[C@@H](O)CC[C@@]4(C)[C@H]3CC[C@]21C,–,inactive
CC[C@H](c1ccccc1)c1cc(C(C)(C)C)cc(C(C)(C)C)c1O,6.57% [at 11.4 µM],–
O[Si@](CCCN1CCCCC1)(c1ccc(F)cc1)C1CCCCC1,–,inactive
C[N+](C)(C)[C@@H](C1=CCCC1=O)c1ccccc1,5.46% [at 11.4 µM],–
CCCCCCCCN[C@@H](C)[C@H](O)c1ccc(SC(C)C)cc1,–,inactive
CC(=O)O[C@@H]1[C@H]([N+]2(C)CCCCC2)C[C@@H]2[C@@H]3CC[C@@H]4C[C@@H](OC(C)=O)[C@H]([N+]5(C)CCCCC5)C[C@@]4(C)[C@H]3CC[C@]21C,–,inactive

# Reference: PubChem BioAssay (NCATS)
